In PubChem BioAssay (Tox21):
Several values for one entry are separate records, joined by “and”; a condition that tells them apart may be missing. Equal entries are not always repeated. Results filed as inconclusive are left out. A structure can be active in one record and inactive in another. Activity calls are given as the source filed them. Unless noted, calls come from the whole dose curve; as a rule, active = well fitted curve in the direction sought with a large enough effect in the repeat runs; inconclusive = weak or mixed curves; inactive = no such curve, though single readings can be large; an effect the other way counts as inactive or inconclusive.

Key:
[1] = qHTS assay to identify small molecule antagonists of the constitutive androstane receptor (CAR) signaling pathway - cell viability counter screen (AID 1224837); note: series mostly up to about 92 µM; nearly all actives have a fitted effect of over 45% in size
In short: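 HepG2 cells stably expressing hCAR and a CYP2B6-2.2kb reporter were plated and pre-incubated 4 hr at 37 C/5% CO2, then given compounds at 15 concentrations plus 50 nM CITCO (final). After 23 hr, viability was read by CellTiter-Fluor fluorescence.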

[2] = biological target: Nuclear receptor subfamily 1 group I member 3 (Homo sapiens) (UniProt Q14994); test: qHTS assay to identify small molecule antagonists of the constitutive androstane receptor (CAR) signaling pathway (AID 1224838); note: nearly all actives have a fitted effect of over 40% in size; note: potency is the fitted concentration of half-maximal effect
Nuclear receptor subfamily 1 group I member 3 (Homo sapiens), sequence (Q14994 whole entry, looked up): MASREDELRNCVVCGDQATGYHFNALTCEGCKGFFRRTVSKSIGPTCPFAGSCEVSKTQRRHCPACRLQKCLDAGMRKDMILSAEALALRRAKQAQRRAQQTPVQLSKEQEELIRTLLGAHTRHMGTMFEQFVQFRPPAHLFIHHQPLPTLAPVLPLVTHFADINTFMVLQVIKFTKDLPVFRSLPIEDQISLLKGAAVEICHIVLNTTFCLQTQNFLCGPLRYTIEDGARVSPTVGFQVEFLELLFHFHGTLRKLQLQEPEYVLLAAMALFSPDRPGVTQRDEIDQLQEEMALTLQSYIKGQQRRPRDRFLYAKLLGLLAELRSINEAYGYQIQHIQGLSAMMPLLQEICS
In short: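 HepG2 cells stably co-transfected with hCAR and a CYP2B6-2.2kb luciferase reporter were seeded 4 h before compound addition at 15 concentrations. Cells were stimulated with 50 nM CITCO (final) for 24 h at 37 C; luciferase luminescence was then read.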

[3] = biological target: Nuclear receptor subfamily 1 group I member 3 (Homo sapiens) (UniProt Q14994); test: qHTS assay to identify small molecule agonists of the constitutive androstane receptor (CAR) signaling pathway (AID 1224839); note: nearly all actives have a fitted effect of over 15% in size; note: potency is the fitted concentration of half-maximal effect;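 for activation: HepG2 cells stably carrying human CAR and a CYP2B6 luciferase reporter; series mostly up to about 92 µM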
In short: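 HepG2 cells stably co-transfected with hCAR and a CYP2B6-2.2kb luciferase reporter; compounds at 15 concentrations with 0.75 uM PK11195 present. After 24 hr at 37 C, luciferase read by ONE-Glo luminescence.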

[4] = qHTS assay to identify small molecule antagonists of the estrogen related receptor signaling pathway with the pleiotropic PPARgamma coactivator (PGC) from Tox21 10K library - cell viability counter screen (AID 1224840; active = well fitted cell-killing curve with a large enough effect in the repeat runs, not every such curve was filed as active; note: nearly all actives have a fitted effect of over 40% in size; note: potency is the fitted concentration of half-maximal effect)
In short: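 PGC/ERR cells were seeded at 2,000 cells/well and left 6 hours at 37 C/5% CO2 before pin-tool addition of compounds in DMSO. After 17.5 hours at 37 C, CellTiter-Fluor was added and fluorescence read 30 minutes later.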

[5] = qHTS assay to identify small molecule agonists of the hypoxia (HIF-1) signaling pathway - cell viability counter screen (AID 1224844; calls by dose curve; note: nearly all actives have a fitted effect of over 50% in size; note: potency is the fitted concentration of half-maximal effect)
In short: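 HRE-bla ME-180 cells in medium with 0.5% dialyzed FBS were preincubated 5 hrs at 37C, exposed to compounds for 17 hrs, then viability was read as CellTiter-Glo luminescence after 30 min at room temperature, in the reporter wells.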

[6] = qHTS assay to identify small molecule agonists of H2AX (AID 1224845; active = well fitted activation curve with a large enough effect in the signal ratio in the repeat runs, not every such curve was filed as active; the % refers to the signal ratio; note: potency is the fitted concentration of half-maximal effect)
In short: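 Wild-type CHO-K1 cells plated overnight, then exposed 3 hr at 37C to compounds at 15 concentrations (0.76% DMSO). Lysed, then HTRF anti-pH2AX(S139)-cryptate/anti-H2AX-d2 detection after 24 hr at room temperature; emissions 665 and 620 nm.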

[7] = qHTS assay to identify small molecule agonists of the hypoxia (HIF-1) signaling pathway (AID 1224846; active = well fitted activation curve with a large enough effect in the signal ratio in the repeat runs, not every such curve was filed as active; the % refers to the signal ratio)
In short: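 HRE-bla ME-180 cells (beta-lactamase reporter under hypoxia response element) were plated at 2,000 cells/well in medium with 0.5% dialyzed FBS, rested 5 hrs, then given compounds in DMSO for 17 hrs at 37C, 5% CO2. Reporter induction was read with CCF4-AM FRET substrate.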

[8] = qHTS assay to identify small molecule antagonists of the estrogen related receptor signaling pathway with the pleiotropic PPARgamma coactivator (PGC) from Tox21 10K library (AID 1224841; call rule not given here; note: actives are mostly falling curves and most rising ones were filed inactive; nearly all actives have a fitted effect of over 50% in size; note: potency is the fitted concentration of half-maximal effect)
In short: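 PGC/ERR reporter cells were seeded at 2,000 cells/well and held 6 hours at 37 C/5% CO2 before pin-tool addition of compounds in DMSO. After 18 hours at 37 C, One-Glo was added and luminescence read after 30 minutes at room temperature.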

[9] = qHTS assay to identify small molecule agonists of the estrogen related receptor signaling pathway with the pleiotropic PPARgamma coactivator (PGC) from Tox21 10K library (AID 1224842); note: nearly all actives have a fitted effect of over 15% in size
In short: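 PGC/ERR reporter cells (NTP line) were seeded 2,000 per well, rested 6 h at 37 C/5% CO2, then pin-dosed with compounds in DMSO for 18 h at 37 C; luciferase read by One-Glo luminescence after 30 min at room temperature.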

[10] = biological target: Thyrotropin receptor (Homo sapiens) (UniProt P16473); test: qHTS assay to identify small molecule agonists of the thyroid stimulating hormone receptor (TSHR) signaling pathway (AID 1224843; calls by dose curve; note: nearly all actives have a fitted effect of over 45% in size)
Thyrotropin receptor (Homo sapiens), sequence (P16473 whole entry, looked up): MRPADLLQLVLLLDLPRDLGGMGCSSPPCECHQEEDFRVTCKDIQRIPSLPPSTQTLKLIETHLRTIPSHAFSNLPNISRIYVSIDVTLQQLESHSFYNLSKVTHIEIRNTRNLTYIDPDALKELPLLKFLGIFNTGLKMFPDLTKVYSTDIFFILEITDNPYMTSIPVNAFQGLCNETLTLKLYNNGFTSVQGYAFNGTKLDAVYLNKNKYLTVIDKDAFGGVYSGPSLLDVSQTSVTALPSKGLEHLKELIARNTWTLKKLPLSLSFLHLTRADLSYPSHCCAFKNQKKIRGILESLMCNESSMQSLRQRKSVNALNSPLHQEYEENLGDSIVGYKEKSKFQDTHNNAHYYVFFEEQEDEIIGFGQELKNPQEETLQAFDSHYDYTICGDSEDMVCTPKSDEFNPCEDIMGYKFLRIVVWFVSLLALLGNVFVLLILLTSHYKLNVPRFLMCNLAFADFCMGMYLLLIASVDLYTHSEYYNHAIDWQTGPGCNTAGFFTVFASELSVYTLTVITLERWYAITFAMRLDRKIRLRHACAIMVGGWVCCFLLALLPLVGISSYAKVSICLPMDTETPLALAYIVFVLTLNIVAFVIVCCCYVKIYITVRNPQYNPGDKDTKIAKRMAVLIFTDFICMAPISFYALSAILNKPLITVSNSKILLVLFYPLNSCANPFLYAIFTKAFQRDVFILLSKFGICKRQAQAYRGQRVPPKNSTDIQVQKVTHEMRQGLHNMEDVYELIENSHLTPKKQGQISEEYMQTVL
In short: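 Cell line HEK293 with TSHR; density 800/well. Exposure 30 min RT. Readout HTRF cAMP (cAMP-d2/anti-cAMP-cryptate), 1 h RT before reading.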

Measured: Potency

O=Cc1cccc(Oc2ccccc2)c1
inactive: [1] | [2] | [3] | [4] | [5] | [6] | [7]

Cc1[nH]c(=O)n(C(C)(C)C)c(=O)c1Cl
inactive: [1] | [2] | [3] | [4] | [5] | [6] | [7]

Cc1ccc(N)cc1N
inactive: [1] | [4] | [8] | [9] | [5] | [7]
active: [3] 53 µM

CC(C)(C)C(O)(CCc1ccc(Cl)cc1)Cn1cncn1 (centres undefined)
active: [8] 55.1 µM
inactive: [1] | [3] | [4] | [9] | [5] | [6] | [7]

CCNc1nc(NC(C)(C)C)nc(SC)n1
inactive: [1] | [4] | [5] | [6] | [7]

[N-]=[N+]=[N-]
inactive: [1] | [3] | [4] | [5] | [6] | [7]

Nc1c(Cl)c(Cl)nc(C(=O)O)c1Cl
inactive: [1] | [4] | [10] | [5] | [6] | [7]

CC1OC(C)OC(C)O1 (centres undefined)
inactive: [1] | [4] | [8] | [9] | [5] | [6] | [7]

CC1C=[C-]C=C1.[C-]#[O+].[C-]#[O+].[C-]#[O+].[Mn]
inactive: [1] | [4] | [5] | [6] | [7]

COP(N)(=O)SC (centres undefined)
inactive: [1] | [3] | [4] | [5] | [6] | [7]

CCN(CC)c1ccccc1
inactive: [1] | [4] | [5] | [6] | [7]

Cc1cccc([N+](=O)[O-])c1
inactive: [1] | [4] | [8] | [10] | [5] | [7]

CCCCCOC(=O)c1ccccc1C(=O)OCCCCC
inactive: [1] | [3] | [4] | [5] | [6] | [7]

COc1ccc2c3c1O[C@H]1[C@@H](O)C=C[C@H]4[C@@H](C2)N(C)CC[C@@]341
inactive: [1] | [9] | [5] | [7]
99.2 µM (active) and inactive: [6]
23.9 µM (active) and inactive: [8]
42.6 µM (active) and inactive: [4]

CC(C)OC(=O)Nc1cccc(Cl)c1
inactive: [1] | [4] | [8] | [9] | [5] | [6] | [7]

CCOP(=S)(OCC)SCCSCC
inactive: [1] | [3] | [4] | [5] | [6] | [7]

CCC[N+](=O)[O-]
37.9 µM (active) and inactive: [4]
inactive: [3] | [7]
4.81 µM (active) and inactive: [5]
5.56 µM (active) and inactive: [6]

CCC12COCN1COC2
inactive: [1] | [3] | [4] | [5] | [6] | [7]

c1ccc(-c2ccccc2)cc1
inactive: [1] | [4] | [10] | [5] | [6] | [7]

C=CC(N)=O
inactive: [1] | [4] | [5] | [6] | [7]

CC(Br)C(=O)O (centres undefined)
inactive: [1] | [3] | [4] | [5] | [6] | [7]

C#CCN(C)[C@H](C)Cc1ccccc1
inactive: [1] | [4] | [5] | [6]

OC(O)C(Cl)(Cl)Cl
inactive: [1] | [4] | [8] | [9] | [5] | [6] | [7]

CC(C)(C)OOC(=O)c1ccccc1
inactive: [1] | [3] | [4] | [5] | [6] | [7]

CCOP(OCC)OCC
inactive: [1] | [3] | [4] | [5] | [6] | [7]

Nc1ccc(Cc2ccc(N)cc2)cc1
inactive: [1] | [4] | [10] | [5] | [6] | [7]

O=c1ccc(=O)[nH][nH]1
inactive: [1] | [4] | [8] | [9] | [5] | [6] | [7]

CC(NC(C)(C)C)C(=O)c1cccc(Cl)c1 (centres undefined)
inactive: [1] | [4] | [5] | [6]

CN(C)N=O
inactive: [1] | [3] | [4] | [5] | [6] | [7]

Cc1cc(-c2cc(C)c(N)c(C)c2)cc(C)c1N
inactive: [1] | [3] | [4] | [5] | [7]

CCCCN(CCCC)SN(C)C(=O)Oc1cccc2c1OC(C)(C)C2
inactive: [1] | [4] | [10] | [5] | [7]

[O-][Cl+2]([O-])O
inactive: [1] | [3] | [4] | [5] | [6] | [7]

O=NN1CCCC1
11.5 µM (active) and inactive: [5]
inactive: [3] | [4] | [7]
28.6 µM (active) and inactive: [2]
16.7 µM (active) and inactive: [6]

O=[N+]([O-])c1ccccc1
inactive: [1] | [4] | [8] | [9] | [10] | [5] | [6] | [7]

CC(C)N1C(=O)c2ccccc2NS1(=O)=O
inactive: [1] | [4] | [8] | [9] | [10] | [5] | [6] | [7]

Oc1ccccc1Cl
inactive: [1] | [3] | [4] | [10] | [5] | [6] | [7]

CC(Oc1ccc(Cl)cc1Cl)C(=O)O (centres undefined)
inactive: [1] | [4] | [10] | [5] | [6] | [7]

CCCCCCCCCl
inactive: [1] | [4] | [5] | [6] | [7]

OCCN(CCO)CCO
inactive: [1] | [4] | [10] | [5] | [6] | [7]

CC(C#N)CCC#N (centres undefined)
inactive: [1] | [4] | [8] | [9] | [5] | [6] | [7]

CCCC1COC(Cn2cncn2)(c2ccc(Cl)cc2Cl)O1 (centres undefined)
active: [3] 62.3 µM and 61.1 µM | [4] 61.1 µM
inactive: [5] | [6] | [7]
